Experimental data from PubChem BioAssay AID1159580 (chemical genetic matrix, 2015).
“And” between values parts separate entries of the source, which are not always exact repeats. Equal values may be shown once. The whole screen tested about 5,500 compounds, of which about 2,000 (36%) were called active. Inconclusive results (about 18%) are left out. Rule as the data show it: active = normalized growth mostly below about 0.91 (no sharp cut-off); inconclusive = no clear call, values can overlap the other calls; inactive = mostly above about 0.92. Some of the results follow.

Test: chemical genetic growth profiling, strain panel (AID 1159580);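 also: tested at 20 µM; growth read once vehicle control cultures reached saturation at 30 °C; 1 = growth at the plate median or of vehicle wells; lower values mean less growth of the strain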
Details: S. cerevisiae deletion strains, growth OD

Measured: normalized growth

CN(C)C(=O)Nc1ccc(Cl)c(Cl)c1
inactive: locus YAL013W, strain DEP1, stronger effect = lower value 0.992 | locus YAL021C, strain ccr4, stronger effect = lower value 0.964 | locus YAL026C, strain drs2, stronger effect = lower value 0.97 | locus YAL030W, strain snc1, stronger effect = lower value 0.987 | locus YBL061C, strain skt5, stronger effect = lower value 0.991 | locus YBR009C, strain hhf1, stronger effect = lower value 0.926 | locus YBR021W, strain FUR4, stronger effect = lower value 0.904 | locus YBR023C, strain chs3, stronger effect = lower value 0.983 | locus YBR171W, strain sec66, stronger effect = lower value 1.01 | locus YBR229C, strain ROT2, stronger effect = lower value 1 | locus YBR231C, strain swc5, stronger effect = lower value 1.01 | locus YBR279W, strain paf1, stronger effect = lower value 0.97 | locus YCL011C, strain gbp2, stronger effect = lower value 0.954 | locus YCL016C, strain dcc1, stronger effect = lower value 0.974 | locus YCL029C, strain bik1, stronger effect = lower value 1.01 | locus YCL061C, strain MRC1, stronger effect = lower value 0.958 | locus YCL069W, strain vba3, stronger effect = lower value 0.994 | locus YCR088W, strain abp1, stronger effect = lower value 0.991 | locus YDL005C, strain med2, stronger effect = lower value 1 | locus YDL035C, strain GPR1, stronger effect = lower value 0.983 | locus YDL040C, strain nat1, stronger effect = lower value 0.991 | locus YDL074C, strain BRE1, stronger effect = lower value 0.899 | locus YDL101C, strain DUN1, stronger effect = lower value 0.999 | locus YDL134C, strain PPH21, stronger effect = lower value 0.986 | locus YDL185W, strain tfp1, stronger effect = lower value 1.02 | locus YDL192W, strain arf1, stronger effect = lower value 1 | locus YDR001C, strain nth1, stronger effect = lower value 0.99 | locus YDR069C, strain doa4, stronger effect = lower value 0.987 | locus YDR101C, strain arx1, stronger effect = lower value 1 | locus YDR137W, strain rgp1, stronger effect = lower value 1.03 | locus YDR150W, strain NUM1, stronger effect = lower value 0.993 | locus YDR159W, strain sac3, stronger effect = lower value 0.989 | locus YDR162C, strain NBP2, stronger effect = lower value 0.948 | locus YDR195W, strain ref2 1.1 | locus YDR297W, strain sur2, stronger effect = lower value 0.98 | locus YDR318W, strain mcm21, stronger effect = lower value 0.994 | locus YDR334W, strain swr1, stronger effect = lower value 1.01 | locus YDR335W, strain msn5, stronger effect = lower value 0.994 | locus YDR388W, stronger effect = lower value 0.992 | locus YDR392W, strain spt3, stronger effect = lower value 0.888 | locus YDR502C, strain sam2, stronger effect = lower value 0.989 | locus YEL003W, strain gim4, stronger effect = lower value 0.997 | locus YEL037C, strain rad23, stronger effect = lower value 0.993 | locus YEL061C, strain CIN8 (second series), stronger effect = lower value 1.01 | locus YEL061C, strain CIN8, stronger effect = lower value 0.998 | locus YER015W, strain faa2, stronger effect = lower value 0.968 | locus YER016W, strain bim1, stronger effect = lower value 0.992 | locus YER110C, stronger effect = lower value 1.01 | locus YER111C, strain swi4, stronger effect = lower value 1.02 | locus YER155C, strain BEM2 (second series), stronger effect = lower value 0.944 | locus YER155C, strain BEM2, stronger effect = lower value 1.01 | locus YER167W, strain BCK2, stronger effect = lower value 1 | locus YFR010W, strain ubp6, stronger effect = lower value 0.994 | locus YGL078C, strain dbp3, stronger effect = lower value 1.01 | locus YGL086W, strain mad1, stronger effect = lower value 0.997 | locus YGL167C, strain pmr1, stronger effect = lower value 0.988 | locus YGL173C, strain kem1, stronger effect = lower value 0.993 | locus YGL227W, strain vid30, stronger effect = lower value 0.995 | locus YGL240W, strain doc1, stronger effect = lower value 0.967 | locus YGL248W, strain PDE1, stronger effect = lower value 0.987 | locus YGL253W, strain hxk2, stronger effect = lower value 0.951 | locus YGR078C, strain PAC10, stronger effect = lower value 0.982 | locus YGR135W, strain pre9, stronger effect = lower value 0.98 | locus YGR229C, strain SMI1, stronger effect = lower value 0.942 | locus YGR252W, strain gcn5, stronger effect = lower value 0.807 | locus YHR013C, strain ard1, stronger effect = lower value 0.995 | locus YHR027C, strain rpn1, stronger effect = lower value 1.02 | locus YHR030C, strain SLT2, stronger effect = lower value 1.01 and 0.992 | locus YHR079C, strain IRE1 (second series), stronger effect = lower value 0.992 | locus YHR079C, strain IRE1, stronger effect = lower value 0.985 | locus YHR094C, strain hxt1, stronger effect = lower value 1 | locus YHR129C, strain ARP1, stronger effect = lower value 0.984 | locus YHR142W, strain chs7, stronger effect = lower value 0.887 | locus YHR200W, strain rpn10, stronger effect = lower value 0.991 | locus YIL066C, strain RNR3, stronger effect = lower value 0.981 | locus YIL073C, strain SPO22, stronger effect = lower value 0.981 | locus YIL125W, strain kgd1, stronger effect = lower value 1 | locus YIR030C, strain dcg1, stronger effect = lower value 1 | locus YJL092W, strain hpr5, stronger effect = lower value 0.982 | locus YJL095W, strain BCK1 (second series), stronger effect = lower value 1 | locus YJL095W, strain BCK1, stronger effect = lower value 0.96 and 0.984 | locus YJL115W, strain asf1, stronger effect = lower value 1 | locus YJL129C, strain trk1, stronger effect = lower value 0.984 | locus YJL134W, strain LCB3, stronger effect = lower value 0.996 | locus YJL154C, strain vps35, stronger effect = lower value 0.997 | locus YJL164C, strain tpk1, stronger effect = lower value 0.952 | locus YJL166W, strain qcr8, stronger effect = lower value 0.976 | locus YJL168C, strain set2, stronger effect = lower value 1 | locus YJL187C, strain SWE1 (second series), stronger effect = lower value 0.999 | locus YJR043C, strain POL32, stronger effect = lower value 0.88 | locus YJR066W, strain TOR1, stronger effect = lower value 0.93
